From ChEMBL document CHEMBL3988442, “University of Dundee, Small-Polar-MMV Screening Library” (2021)
In all, about 48,000 compounds went through this assay and about 13,000 (27%) showed an effect of 50% or more. The list shows a part of the results.

Tested on: Wolbachia pipientis
Assay: Anti-Wolbachia Cell-Based Screen
Type: functional
Set-up: scale not given: in the data most compounds retested in dose-response had high values
Conditions: 5 µM

SMILES | Percent Effect
Cc1ccc(F)c(S(=O)(=O)NCc2cccc(N3CCOC3=O)c2)c1 | -1.653%
COc1ccc(CN2CCCC2Cn2nc(C)nc2C)cc1F (centres undefined) | -0.5946%
COCCCNc1c(-c2ccc(C)cc2)c(=O)c1=O | 103%
Cc1cnn(C2CCCN(C(=O)c3ccnc(-n4ccnc4)c3)C2)c1 (centres undefined) | 5.29%
COC(=O)c1ccc(CNC(C)c2ccc(S(C)(=O)=O)cc2)cc1 (centres undefined) | -2.189%
O=C(Cn1ccnc1)N1C[C@@H]2CC[C@H](Oc3cccc(F)c3)[C@@H]2C1 | 109%
COc1ccc(-c2nc(CC(=O)N(C)CCC#N)cs2)cc1OC | -11.11%
Cc1ccc(-c2cnnc(NCC3CCOCC3)n2)o1 | -4.072%
NC(=O)CN1CCN(CC2CC2)c2ccccc21 | -6.284%
CCC(NC(=O)c1cnc(N(C)C)nc1C)c1ccncc1 (centres undefined) | -21.92%
CS(=O)(=O)Nc1cccc(CNC(=O)CCC(=O)c2cccs2)c1 | 1.298%
Cc1ccc(NC(=O)N2CCOC(C(N)=O)C2)cc1C(F)(F)F (centres undefined) | 103.5%
Cc1ccc(C)c(OCc2nnc(SCC3CCCN(C)C3)o2)c1 (centres undefined) | -6.886%
NC(=O)C1Cn2ccnc2C2(CCN(C(=O)c3ccncc3)CC2)O1 (centres undefined) | 116.6%
Cn1cc(CC(CNC(=O)Nc2cccc(Cl)c2)C(N)=O)cn1 (centres undefined) | 3.636%
COc1ccccc1C(=O)Nc1c(C)cnn1CC1CC1 | -3.808%
Cc1ncsc1CN1CC[C@](C)(O)[C@@H](Oc2cccc(F)c2)C1 | 111.6%
O=C(Nc1ccccc1)c1ccc(NCc2ccncc2)nn1 | -22.46%
O=C(NC1CCCN(c2ncccn2)C1)c1cn2ccccc2n1 (centres undefined) | -4.664%
c1ccc(-c2ncc3c(n2)C2(CCN(c4ncccn4)C2)COC3)cc1 (centres undefined) | -0.2326%
CC(C)COC(C)C(=O)NCc1ccc(OC(C)C)nc1 (centres undefined) | 0.7864%
CC(C)CN1CC[C@H](c2nnc(COc3ccc(F)cc3)o2)C1 | 3.256%
Cc1cnn(CC(C)NCc2cc(=O)n3cc(C)ccc3n2)c1 (centres undefined) | 5.917%
CC(C)(C)NC(=O)Cn1cc(C(N)=O)c(-c2ccccc2)n1 | 6.588%
COCCN(Cc1nccs1)C(=O)c1cc(-c2ccc(C)o2)n[nH]1 | -13.35%

SMILES | Percent Effect
Cc1cc(CN2CCC(O)(Cn3ccc4ncccc43)CC2)c(C)s1 | 75.84%
COCc1ccc(C(=O)N2CC[C@H](O)[C@@H](n3ccnc3)CC2)cc1 | 113.2%
CCCN1CCCC2(CCN(Cc3cncn3C3CCCCC3)C2)C1=O (centres undefined) | -18.59%
Cc1cccc2c1OCCC2NCc1c(C)nn(C)c1N(C)C (centres undefined) | -23.23%
Cn1nccc1C(=O)N1CCOC(Cc2ccc(F)cc2)C1 (centres undefined) | -2.544%
COCCN1C(=O)CC[C@@H]2[C@H]1CCN2C(=O)N(C)C | 4.27%
Cc1cc(NS(=O)(=O)c2ccc(C(=O)O)cc2F)ccc1F | 102.3%
COc1ccc([C@@H]2CN(c3cc(OC)ncn3)C[C@H]2N(C)C)cc1 | 11.08%
O=C(C[S+]([O-])Cc1c(F)cccc1Cl)N1CCc2sccc2C1 (centres undefined) | 13.7%
Cc1nn(C)c(C)c1S(=O)(=O)NCCn1ccc(-c2cccs2)n1 | -20.8%
CC(C)C(NC(=O)c1ccc(Cl)cc1Cl)C(=O)Nc1cnn(C)c1 (centres undefined) | 12.86%
CN(C)Cc1cc(=O)n2c(n1)CN(Cc1ccco1)CCC2 | 2.843%
Cc1ccc(-n2nnc(C(=O)O)c2C)c(C)c1 | 89.24%
c1cc(-c2nnc([C@H]3CCN(C4CCCCC4)C3)o2)ccn1 | -11.18%
Cc1occc1C(=O)N1CCC2(CCN(Cc3cccs3)C2)CC1.O=C(O)C(F)(F)F | -0.4808%
Cn1ncc(N2CCC(CNC3Cc4ccccc4C3)C2)cc1=O (centres undefined) | -0.06487%
COc1ccc(NC(=O)CCC2CCCN(S(=O)(=O)C3CC3)C2)cc1Cl (centres undefined) | 5.788%
CCn1ccnc1CN1CCN(CCOc2ccccc2OC)CC1 | 1.541%
CCSc1ccc(C(C)NC(=O)CCS(C)(=O)=O)cc1 (centres undefined) | -10.2%
O=C1N(c2ccccc2)Cc2n[nH]c(=O)n21 | -1.221%
Cc1n[nH]c(C)c1-c1nccnc1CC1CCNC1 (centres undefined) | 100.9%
Cc1cccc(CN2CCCC2(C(N)=O)c2cnccn2)n1 (centres undefined) | 94%
O=C(O)C(F)(F)F.c1ccc(CN2CCOC3(COCCN(c4ncccn4)C3)C2)nc1 (centres undefined) | -5.957%
Cc1n[nH]c(NC(=O)c2ccc(COCC(F)(F)F)cc2)c1C | 90.05%
CC(C)Oc1cccc(CN(C)C(=O)Cc2ccon2)c1 | 7.051%

SMILES | Percent Effect
O=C(c1cccs1)N1CC(C(=O)N2CCCC2)C2(CCOCC2)C1 (centres undefined) | -9.07%
Cc1cc(CCCC(=O)NC2CCN(C)C2=O)c(C)s1 (centres undefined) | -2.482%
Cl.Fc1ccccc1CNc1ccnc(C2CCNCC2)c1 | 96.16%
O=C(c1cccnc1N1CCOCC1)N1CCCC(n2ccnc2)C1 (centres undefined) | -11.91%
O=C(O)C(F)(F)F.c1cc(CN2C[C@H](OCC3CCOCC3)[C@H]3COC[C@H]32)cs1 | 93.96%
Cc1ncc(-c2ccnc(NCCc3ccc(F)cc3)n2)c(=O)[nH]1 | 69.11%
CN(CCCc1cnn(C)c1)C(=O)Nc1cccc2[nH]ncc12 | -6.714%
Cc1cc(N2CCC(N(C)Cc3cc(=O)c(O)co3)CC2)nc(C)n1 | -0.2819%
Cc1ccccc1N1CCCN(C(=O)CCc2ccncc2)CC1 | 5.689%
O=S(=O)(Cc1ccccc1)NC[C@H]1Cn2ccnc2CO1 | -7.74%
Cn1cc(CN2CCCC(CCCc3ccccn3)(C(N)=O)C2)cn1 (centres undefined) | 84.15%
CC(CO)N1CCN(C(=O)OC(C)(C)C)CC1 (centres undefined) | -0.0103%
O=c1[nH]c2ccccc2cc1CN(Cc1ccccn1)CC1CCCO1 (centres undefined) | 7.522%
CC(=O)NC[C@]1(O)CCN(C(=O)c2ccc3c(c2)CCC3)C[C@H]1O | 101.7%
CN(Cc1ccc(F)cc1)C(=O)CN1CCOC(Cn2cccn2)C1 (centres undefined) | 121.8%
Cc1cc(N2CCN(Cc3ccc(-c4cc[nH]n4)o3)CC2)cc(C)n1 | 1.091%
COc1ccc(CN(C(=O)C2CCCS2)c2ccncc2)cc1 (centres undefined) | -11.82%
CCCn1nc2c(cc1=O)CN(CCCN1CCCC1=O)CC2 | -4.188%
CN(C)c1nccc(NC(=O)c2ccncc2)n1 | 2.726%
NCCC1CN(c2nc(-c3ccccc3)nc3c2CCNC3)CCO1 (centres undefined) | -13.03%
COc1cccc(CCCNC(=O)N2CCC(O)(C(F)(F)F)C2)c1 (centres undefined) | -22.68%
Cc1ccc(CN2CC[C@H]3OCC[C@@]3(C(=O)N3CCCO3)C2)o1.O=C(O)C(F)(F)F | 102.1%
COc1cc(C2CC(=O)NCc3nc4sccn4c32)cc(OC)c1O (centres undefined) | -15.83%
CC(=O)Nc1cccc([C@H]2C[C@@H](NC(C)=O)CCO2)c1 | 88.4%
O=C(C1CCCC1)N1CCCC2(CCN(c3cnccn3)CC2)C1.O=C(O)C(F)(F)F | -29.32%

SMILES | Percent Effect
CCc1nnc(S(=O)(=O)Cc2cc(Cl)c3c(c2)OCO3)n1C | -5.495%
COc1cccc(CN2C[C@@H]3CC[C@@](O)(c4ccccn4)[C@@H]3C2)c1OC.O=C(O)CC(O)(CC(=O)O)C(=O)O | 115.9%
COCC(=O)N1CCCC1c1csc(Nc2cnccn2)n1 (centres undefined) | 91.87%
CSC(C)C(=O)N1CCCN(Cc2cnn(C(C)C)c2)CC1 (centres undefined) | -3.847%
CCN(C(=O)NCCc1cccc(F)c1F)C(C)CS(C)(=O)=O (centres undefined) | 8.569%
Cn1ncc(N2CCC(CNC3CC(c4ccccc4)C3)CC2)cc1=O (centres undefined) | 0.2132%
c1ccc(CN2CCC(NCCSc3ncn[nH]3)C2)cc1 (centres undefined) | 12.73%
COc1ncccc1C(=O)N1CCCC(c2cc(C)[nH]n2)C1 (centres undefined) | -2.172%
CNC(=O)[C@H]1C[C@@H]2CN(C(=O)Nc3ccc(F)cc3)C[C@H]1O2 | -4.608%
CC1c2ncc(Cn3cncn3)n2CCN1CC1CCOCC1.O=C(O)C(F)(F)F (centres undefined) | 55.37%
Cn1cc(C(=O)N2CCN(c3ncccn3)CC2)ccc1=O | 122.7%
N#CC1COCCN1S(=O)(=O)c1ccc2ccccc2c1 (centres undefined) | -7.007%
FC(F)(F)CCc1ccnc(NCc2csc(N3CCOCC3)n2)n1 | 9.156%
Cc1cc(C)c2nc(CN3C[C@H](CCO)[C@@H](N)C3)cc(O)c2c1 | -3.113%
COc1cc(CNC(=O)c2c(C)noc2C(C)C)ccn1 | 8.071%
COCCn1ccc(NCc2cc3cc(F)ccc3o2)n1 | 97.47%
CC(C)(C)c1cnc(CN2CCN(c3ncccn3)CC2)o1 | -4.757%
COc1cc(NCC(c2ccccn2)N(C)C)ncn1 (centres undefined) | 0.2576%
C=C(C)CN1CCCC1c1nc(Cc2ccc(F)cc2)no1 (centres undefined) | 3.064%
CCSc1ccc(C(=O)N2CC[C@](C)(O)[C@H](C)C2)s1 | 109.4%
CS(=O)(=O)CCCNC1(c2cccc(Cl)c2)CCCC1 | -3.433%
Cl.c1cnc(Nc2cncc(C3CCCN3)n2)cn1 (centres undefined) | 154.6%
CC(=O)Nc1cccc(C(=O)N(C)C(C)Cc2cc(C)ccn2)c1 (centres undefined) | 4.881%
COc1ccc2c(c1)CC(NCCCn1cc(C)cn1)CC2 (centres undefined) | 28.69%
